Records with an inconclusive call do not appear. Entries that show only a call come without a potency. The source made the active and inactive calls. Calls come from the whole dose curve.

A short description of this assay: Primary qHTS to identify inhibitors of SARS-CoV-2 cell entry (AID 1645846). Note: nearly all actives have a fitted effect of over 45% in size. The conditions noted are these: SARS-CoV-2 pseudovirus cell entry assay, luminescence; activity change, negative = inhibition: at 57.1 µM (top of the series) unless noted; series mostly up to 57.1 µM. Summed up:
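Inhibition of spike-mediated entry was scored in human ACE2-transfected Expi293F cells. Particles were MLV-pseudotyped with Wuhan-Hu-1 S carrying a 19-aa C-terminal deletion; signal was luciferase after two days, scaled between spike PP and fusion-protein-free PP.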
A general note: In qHTS, concentration-response curves come from the screen itself.
On to `NC(N)=NCCN1CCCCCCC1`, for which the outcome is “inactive [at 0.702 µM]”.
Take `C[C@H]1C[C@@H]2[C@H]([C@@H](O)C[C@@]3(C)[C@H]2CC[C@]3(O)C(=O)CO)[C@@]2(C)C=CC(=O)C=C12`: the Potency entry was “inactive”.
Still for that read-out and setting: under `CCN1CCC[C@H]1CNC(=O)c1cc(S(N)(=O)=O)ccc1OC` stands “inactive”.
Turning to `CC(=O)Nc1ccc(OC(=O)c2ccccc2OC(C)=O)cc1`, the activity change, negative = inhibition is -2.29%.
The same measure, in the same setting: under `COc1c(N2C[C@@H]3CCCN[C@@H]3C2)c(F)cc2c(=O)c(C(=O)O)cn(C3CC3)c12` stands -24.8%.
As for `C=CC(N)CCC(=O)O` (configuration not stated), the Potency entry was “inactive”.
Consider `Nc1nc(/C(=C/CC(=O)O)C(=O)N[C@@H]2C(=O)N3C(C(=O)O)=CCS[C@H]23)cs1`, for which the activity change, negative = inhibition is -21.3%.
In the case of `CC(C(=O)O)c1ccc(/C=C2\CCCCC2=O)cc1` (configuration not stated), the Potency entry was “inactive”.
Still for that read-out and setting: in the case of `CC(C)(CO)[C@@H](O)C(=O)NCCCO` it was “inactive”; in that of `N#CSCC(=O)O`, “inactive”.
Consider `CC(CN(C)C)C(C)(O)Cc1ccc(Cl)cc1` (configuration not stated), for which the activity change, negative = inhibition came to 0.771%.
With `NC(=O)c1cccnc1`, the activity change, negative = inhibition is -15.2%.
The same measure, in the same setting: under `NCCNCCNCCNCCN` stands 4.56% [at 11.3 µM].
For `C[C@]12CCC(=O)C=C1CC[C@@H]1[C@@H]2CC[C@]2(C)C(=O)CC[C@@H]12`, the Potency result is “inactive”.
On the same count and under the same terms, under `COc1c2occc2cc2ccc(=O)oc12` stands “inactive”.
In the case of `CC(=O)Nc1ccccc1`, the activity change, negative = inhibition was found to be 4.61%.
Still for that read-out and setting: under `C[N+](C)(CCOc1ccccc1)Cc1cccs1` stands -23%.
Turning to `O=C(O)CCCCCCCC(=O)O`, the Potency entry is “inactive”.
On the same count and under the same terms, in the case of `CCCCCCCC/C=C/C(=O)O` it was “inactive”.
Still for that read-out and setting: under `O=C(CCOCCOCCOCCOCCC(=O)Nc1c(I)cc(I)c(C(=O)O)c1I)Nc1c(I)cc(I)c(C(=O)O)c1I` stands “inactive”; under `C[C@@H]1CN(c2c(F)c(F)c3c(=O)c(C(=O)O)cn(C4CC4)c3c2F)C[C@H](C)N1`, “inactive”; under `COC(=O)CCCCC(CCSS/C(CCO)=C(\C)N(C=O)Cc1cnc(C)nc1N)SC(C)=O` (configuration not stated), “inactive”.
